PriA SSB inh: inhibitors of Klebsiella pneumoniae PriA binding to SSB C-terminal tail, primary screen, biochemical, AlphaScreen; AlphaScreen SSBct-PriA binding, biotinylated peptide; inhibition, % at 33 µM; 0.6% of 430,000 active; in the data active = inhibition mostly above about 37%, no sharp cut-off; inactive = mostly below about 20%;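 note: plate controls were negative control peptide for no effect and reference peptide for full effect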
MazF activator: activators of E. coli MazEF toxin-antitoxin RNase, primary screen, biochemical, fluorescence, uHTS | FAM/BHQ RNA-DNA oligo cleavage fluorescence, 5 h | activation, % at 20 µM | 0.32% of 350,000 active | AID 504720, 2011; in the data active = activation above about 50%
Target sequence (P0AE70 whole entry, looked up): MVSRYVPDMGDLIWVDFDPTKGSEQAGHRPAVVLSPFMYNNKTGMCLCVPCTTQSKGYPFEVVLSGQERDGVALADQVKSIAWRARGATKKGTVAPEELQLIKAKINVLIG
Yp Topo-I inh: Yersinia pestis topoisomerase I inhibitors, primary screen, biochemical, cleavage product accumulation, plate reader, single point | AID 504884, 2011 | 0.064% of 360,000 active | DNA topoisomerase I (Yersinia pestis CO92) | Y. pestis Topo-I cleavage product accumulation | activity, % at 10 µM; in the data active = activity above about 50%, passing the limit was not always enough
3CLpro inhibitor: SARS-CoV 3CLpro protease inhibitors, primary screen, biochemical, quenched FRET; Replicase polyprotein 1ab (Severe acute respiratory syndrome coronavirus), P0C6X7; recombinant SARS-CoV 3CLpro, quenched FRET peptide cleavage; inhibition, % at 6 µM; 0.14% of 290,000 active; in the data active = inhibition above about 12%
Starred values were filed as active, the others as inactive; · = not tested or not shown; + = active, no number. Sampled rows, rich in hits. Any-hit rate of the full collection: about 0.9%.

SMILES | PriA SSB inh | MazF activator | Yp Topo-I inh | 3CLpro inhibitor
CN1CCN(C(CNC(=O)C(=O)NCc2ccccc2Cl)c2ccsc2)CC1 (configuration not stated) | 5 | · | · | ·
O=C(Nc1ccccc1)c1sccc1Oc1ccc([N+](=O)[O-])cc1F | 44* | -1 | -7 | 5
Clc1ccc(CCNc2ncnc3[nH]ncc23)c(Cl)c1 | -6 | · | · | ·
CC(=O)Oc1c(/C=C(\C#N)C(N)=O)[nH]c2ccccc12 | 8 | 597* | -5 | -10
CCOC(=O)N1CCN(C(=O)C(=O)Nc2ccc3nc4n(c(=O)c3c2)CCCCC4)CC1 | 104* | -4 | -1 | 0
CCOC(=O)c1sc(NC(=O)c2cc(-c3cccs3)nc3ccccc23)c(C(=O)OCC)c1C | -14 | · | · | ·
Cc1[nH]c2ccccc2c1/C=C(\C#N)C(=O)NCc1ccccc1 | 4 | 106* | -5 | 1
COc1cccc(CNC(=O)C2CCN(C(=O)c3n[nH]c4ccccc34)CC2)c1 | 3 | · | · | ·
CCCN1CCCc2cc(CCNS(=O)(=O)CCC)ccc21 | 112* | · | · | ·
O=S(=O)(NCCN1CCN(c2ccccc2F)CC1)c1ccccc1Cl | -3 | · | · | ·
CCc1cc(=O)[nH]c(-n2nc(C)cc2NC(=O)c2ccc(OC)cc2OC)n1 | -1 | · | · | ·
Cc1cc(O)c(C=Nc2ccc(N3CCOCC3)cc2)c(C)c1Cl | -5 | 261* | -10 | 0
O=[N+]([O-])c1cc(F)c2cccnc2c1O | -10 | 3 | 0 | -1
Cc1cccc(-n2[nH]c(C)c(C=Nc3ccc4[nH]c(=O)[nH]c4c3)c2=O)c1 | -8 | 154* | 3 | 3
Cc1ccc(S(=O)(=O)N=C(Nc2ccc([N+](=O)[O-])cc2)c2ccccc2)cc1 | 18 | · | · | ·
CCOc1ccc(NS(=O)(=O)c2ccc(C(=O)NCC(c3ccco3)N3CCCC3)cc2)cc1 (configuration not stated) | 6 | 52* | -13 | ·
CCc1ccc(C2=NNC(=Nc3cccc(S(=O)(=O)N(C)C)c3)SC2)cc1 | 42* | -1 | 3 | 0
O=S(=O)(Cc1ccco1)C1CCN(S(=O)(=O)c2ccccc2F)CC1 | 83* | · | · | ·
O=c1c2cccnc2[nH]c(=S)n1CCC1=CCCCC1 | 5 | -5 | 0 | -2
Cc1csc(N2CCCC2c2nc3cc(C(F)(F)F)ccc3n2CCOCCO)n1 (configuration not stated) | 48* | -24 | 4 | ·
O=S(=O)(c1ccccc1Cl)N1CC(Oc2nccs2)C1 | -20 | · | · | ·
CCc1cccc2sc(N(CCCn3ccnc3)C(=O)c3cccc(OC)c3OC)nc12 | 42* | · | · | ·
N#Cc1nc(Cc2ccccc2)oc1N1CCN(c2ccccc2)CC1 | 45* | 3 | 26 | 0
O=S(=O)(Nc1nc2ccccc2nc1NCc1ccco1)c1cccc2nsnc12 | 11 | · | · | ·
Cc1ccc(OCCn2cc(/C=C(\C#N)C(=O)NCC3CCCO3)c3ccccc32)cc1C (configuration not stated) | -1 | 114* | 13 | 5
SMILES | PriA SSB inh | MazF activator | Yp Topo-I inh | 3CLpro inhibitor
CCCN1CCCc2cc(CCNC(=O)COc3cccc(C)c3)ccc21 | 90* | · | · | ·
O=[N+]([O-])c1nn(-c2ccccc2)n(O)c1=NC1CCN(Cc2ccccc2)CC1 | -5 | 7 | -8 | -4
CCc1ccc(Nc2n[n+](-c3ccccc3)c(-c3ccc(OC)c(Br)c3)s2)cc1 | 56* | -17 | -9 | 5
Cc1noc(C)c1CCC(=O)N1CC(c2nc(-c3ccc[nH]c3=O)no2)C1 | -15 | · | · | ·
O=C(CSc1ccc2nnc(-c3ccccn3)n2n1)Nc1ccccc1 | -10 | -7 | 5 | -1
Cc1ccc(C)c(-n2cc(CNCCc3cnccn3)c(-c3ccccc3)n2)c1 | -5 | 0 | 3 | 3
c1cc2c(cc1CNc1ccc(N3CCOCC3)cc1)OCO2 | 48* | 3 | 2 | ·
Cc1ccc(C(C)C)c(OCC(=O)NNC(=O)/C=C/c2ccco2)c1 | 9 | · | · | ·
COc1ccc([C@H]2CC(=O)C=C(c3cc(Cl)ccc3C)C2)cc1 | -8 | 0 | 42 | ·
COc1cccc(C(=O)N2CCN(c3ccc(-c4ccccn4)nn3)CC2)c1OC | 94* | · | · | ·
O=[N+]([O-])c1nn(-c2ccccc2)n(O)c1=NC1CCCCCC1 | 64* | · | · | ·
Cc1ccc(/C=N/Nc2ccc3c(C(F)(F)F)cc(C(F)(F)F)nc3n2)cc1 | · | 285* | 4 | 2
COC(=O)c1c(C)oc2c1cc(NS(=O)(=O)c1ccc(C(=O)O)cc1)c1ccccc12 | -1 | 6 | -4 | 2
Cc1cccc(NS(=O)(=O)c2ccc(C)c(C(=O)NC3CCN(Cc4ccccc4)CC3)c2)c1 | 47* | -51 | 1 | ·
Clc1ccc(-c2cnnc(-c3ccccn3)n2)cc1 | 58* | 7 | 0 | ·
NC(=O)CSc1ncc(-c2ccc(Cl)c(Cl)c2)n1-c1cccc(Cl)c1 | 25 | · | · | ·
O=C(COC(=O)c1cc(-c2cccs2)nc2ccccc12)NCc1ccco1 | -28 | -2 | -2 | -4
CCOc1ccc(NC(=O)c2ccc(S(=O)(=O)c3ccc(Br)cc3)nc2)cc1 | -24 | · | · | ·
Cc1noc(C)c1CC(=O)Nc1ccn2nccc2c1 | -14 | · | · | ·
COc1cc2nc(N3CCN(c4cc(C)ccc4C)CC3)nc(N)c2cc1OC | 14 | -18 | -27 | 1
O=C(Cn1ncn2nc3c(c2c1=O)CCCC3)NCc1cccs1 | 7 | · | · | ·
C=C(C)Cn1c(SCC(=O)Nc2cc(Cl)ccc2OC)nc2sc3c(c2c1=O)CCC3 | -2 | · | · | ·
NC(=O)N1CCOCC1 | -10 | · | · | ·
COc1ccc(CN(C)Cc2cc(=O)oc3cc(C)c(C(C)C)cc23)cc1OC | -12 | -4 | 23 | 4
CCOc1ccc(S(=O)(=O)Nc2nc3ccccc3nc2-n2ccc(=NC(=O)c3cccs3)cc2)cc1 | -8 | 30 | 46 | -12
SMILES | PriA SSB inh | MazF activator | Yp Topo-I inh | 3CLpro inhibitor
O=C(Nc1c2c(nn1-c1cccc(Cl)c1)CS(=O)C2)c1ccc(S(=O)(=O)N2CCCCC2)cc1 (configuration not stated) | 3 | · | · | ·
O=C(NCC1(c2ccsc2)CCCC1)c1ccc(Cl)s1 | -44 | · | · | ·
Cc1nc2ccccn2c1C(=O)NCc1ccccc1-c1ccsc1 | -1 | · | · | ·
Cc1ccc(-n2nnnc2SCc2nc3sc(C)c(C)c3c(=O)[nH]2)cc1 | -1 | 68* | 1 | -1
O=C(c1ccc(S(=O)(=O)N2CCCC2)cc1)N1CC(c2nc(-c3ccsc3)no2)C1 | -6 | · | · | ·
O=C(COc1coc(CN2CCN(c3ccccc3)CC2)cc1=O)Nc1ccc(F)cc1 | 46* | -16 | -9 | ·
CC(C)(C)C(=O)c1sc2nc(-c3cccs3)cc(C(F)(F)F)c2c1N | -15 | + | -8 | 0
Cc1ccc2[nH]c3nc(NN)nnc3c2c1 | 90* | 18 | 3 | 5
CCCN1CCCc2cc(CCNC(=O)COc3ccc(C)cc3)ccc21 | 64 | · | · | ·
N#C/C(C(=O)NCc1ccccc1)=C1/SC(CCO)C(=O)N1c1ccccc1 (configuration not stated) | -10 | · | · | ·
CCCN1CCCc2cc(CCNS(=O)(=O)c3ccc4c(c3)OCCO4)ccc21 | 67* | · | · | ·
CCOc1ccc(/C=C2/C(=N)N3OC(C)=CC3=NC2=O)cc1OC | 15 | -2 | -2 | 1
CC(C)(C)c1ccc(C(=O)CSc2nc3ccccc3c(=O)[nH]2)cc1 | -5 | 51* | 8 | -2
CCCn1c(SCC(=O)Nc2nc3ccccc3s2)nc2c1c(=O)n(C)c(=O)n2C | -4 | 67* | 0 | 1
CCOc1ccc(-c2csc(-n3nc(C)cc3NC(=O)Cc3ccc([N+](=O)[O-])cc3)n2)cc1 | 5 | · | · | ·
Cc1ccc(OCC(=O)NCCC2=CCCCC2)cc1 | 8 | 7 | -6 | 3
O=C(NNC(=O)c1cccc2ccccc12)c1cccc(Br)c1 | -5 | -6 | 2 | ·

Compound activity from PubChem BioAssay.
